An excerpt weighted towards active compounds, which were near 21% of everything screened.
Pf growth 96h – P. falciparum growth inhibition at 96 hour, primary screen for plastid delayed-death inhibitors | P. falciparum luciferase reporter growth, 96 h | Potency, µM (top dose mostly 28.7 µM), inactives show at the highest dose activity change, negative = inhibition, actives largely listed as inhibitors | AID 504834 | actives 6.9% (n = 320,000); further: potency means the concentration at half of the fitted maximal effect; on the % scale 0 is the no-effect control and ±100 the full control effect
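Two parasite generations (96 h, 37 C, 5% CO2) of compound exposure in infected erythrocytes (0.05% parasitemia, 2% hematocrit). Luciferase-reporter P. falciparum; decreased luminescence indicates inhibited growth, aimed at apicoplast-acting delayed death.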
Shiga inhibitor – blocks Shiga toxin action in Vero cells. Vero cells, Shiga toxin protein synthesis inhibition reporter. inhibition, % at 38.7 µM. actives 9.2% (n = 290,000). AID 2315; in the data active means inhibition mostly above about 28%, no sharp cut-off; inactive means mostly below about 43%; further: 0% is about no effect
Cycloheximide cs – counter-screen hit for Shiga toxin inhibitors, cycloheximide | max response, % | cell reporter, cycloheximide protein synthesis inhibition counterscreen | AID 2314 | actives 12% (n = 300,000); in the data active means max response mostly above about 13%, no sharp cut-off; inactive means mostly below about 14%; further: read at 38.3 µM for the half of the compounds with a filed dose; 0% is about no effect
Pf growth 48h – P. falciparum growth inhibition at 48 hours (one generation) | actives 5.9% (n = 310,000) | AID 504832 | Potency, µM (titrated, usually from 28.7 µM), inactives show at the highest dose activity change, negative = inhibition, most hits filed as inhibitors | P. falciparum luciferase growth in erythrocytes, 48 h; further: potency means the concentration at half of the fitted maximal effect; on the % scale 0 is the no-effect control and ±100 the full control effect
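Here the parasites carry a stable luciferase gene and grow inside erythrocytes in Albumax-based RPMI medium with compound for one erythrocytic cycle. Activity is scored as loss of luminescent signal.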
AMA1 RON2 block – AMA1-RON2 (P. falciparum) interaction inhibition; AlphaScreen AMA1-biotinylated RON2 peptide binding; Potency, µM (titrated, usually from 58.2 µM), for the others: at the top dose activity change, negative = inhibition, most hits filed as inhibitors; actives 0.2% (n = 360,000); AID 720542;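 further: potency means the concentration at half of the fitted maximal effect; 0% = vehicle wells and -100% = peptide control; nearly all actives have a fitted effect of over 45% in size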
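AMA1 (3D7) with his tag at 25 nM final met compounds first, then biotinylated RON2 peptide at 25 nM; detection used donor plus acceptor beads, 10 µg/mL apiece, read by AlphaScreen after 30 min at room temperature.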
HCV inh – HCV inhibition. Huh7.5.1 HCVcc-Cre infection, luciferase reporter, 44 h. Potency, µM (doses to about 41.8 µM), for inactives: at the highest dose activity change, negative = inhibition, usual class: inhibitors. actives 3.4% (n = 340,000). AID 651820; further: potency means the concentration at half of the fitted maximal effect; on the % scale 0 is the no-effect control and ±100 the full control effect
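1,000 cells/well; 4 h culture; + compound; + HCVcc-Cre (~0.5 moi); 44 h; luciferase substrate, RT 15 min; read 15 sec.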
* marks the source's active call; other numbers are inactive results; i = inactive; u = inconclusive; x = no result shown; [ ] = dose if it differs, or a comment. Unless noted, the call rests on the fitted dose curve; in most records, active means well fitted curve in the direction sought with a large enough effect; inconclusive means small, poorly fitted or top-dose-only effect, or another doubt; inactive means no such curve, though single readings can be large; an effect the other way counts as inactive or inconclusive.

SMILES	Pf growth 96h	Shiga inhibitor	Cycloheximide cs	Pf growth 48h	AMA1 RON2 block	HCV inh
O=C(CN1CC(=O)Nc2ccccc21)NCCc1ccc(Cl)cc1Cl	u	-12	-10	-28%	0%	-26%
CC1(C(=O)NCc2cccc(Cl)c2)Cc2c(-c3ccc4c(c3)OCO4)ccnc2O1 (centres undefined)	x	x	x	x	-12%	x
Cc1ccc(NC(=O)n2ncc3c(C)cccc32)c(C)c1	2%	34*	38*	117%	u	u
CC1CCC2(CC1)NC(=O)N(CC(=O)N(Cc1ccccc1)C(C)(C)C)C2=O (centres undefined)	-1%	x	x	19%	-8%	-11%
N#Cc1nc(COc2ccccc2F)oc1NCCCn1ccnc1	12%	-4	13	17%	-14%	-5%
COCCN(CC(=O)NC1CCCCC1)C(=O)CCCC(=O)Nc1ccccn1	u	22	-3	-1%	5%	12%
CCOc1ccc(/C=N/N2C(C)CCCC2C)cc1OC (centres undefined)	10µM*	12	-2	x	-3%	17%
Cc1ccccc1NC1=C/C(=N\S(=O)(=O)c2ccc(C(=O)O)cc2)c2ccccc2C1=O	u	36*	19	2.6µM*	-27%	u
CCC(Sc1nc(N)c(NC(=O)c2ccc(Br)o2)c(=O)[nH]1)C(=O)O (centres undefined)	u	-11	8	0%	-9%	3%
CN1CCN(c2ncnc3c2ncn3[C@H]2CN(Cc3ccco3)C[C@@H](CO)O2)CC1	x	x	x	x	-2%	x
O=[N+]([O-])c1ccc(NCc2ccccc2N2CCC(CO)CC2)nc1	-12%	-14	2	0%[0.00184 µM]	0%	-14%
Cc1ccc([N+](=O)[O-])cc1Nc1nc(N2CCCC2)nc(N2CCCC2)n1	7%	x	0	3%	-8%	-11%
CC(=O)NC1=NN(C(C)=O)C(c2ccc(C(C)C)cc2)S1 (centres undefined)	-28%	5	16*	8%	-14%	18%
CCN(Cc1ccccc1)C(c1ccc(Cl)cc1)c1nnnn1C(C)(C)C (centres undefined)	134%	-19	3	u	-3%	8%
COC(=O)C1=C(c2cccc(OC)c2OC)C[C@@H]2CC[C@H]1N2C(=O)NCc1ccc(F)cc1	x	x	x	x	10%	-29%
CCc1[nH]nc2c1C1(CCN(C(=O)OCc3ccccc3)CC1)C(C#N)=C(N)O2	0.19µM*	7	2	-26%	-1%	0%
CC1=C(C(=O)OC(C)C)C(c2cccs2)NC(=S)N1 (centres undefined)	u	-13	-9	0%	2%[11.6 µM]	-21%
CNc1ccccc(C(=O)/C=C/c2ccccc2OC)c1=O	u	55*	31*	u	-1%	u
CCC(C)CCCCC(=O)NC(CCN)C(=O)NC(C(=O)NC(CCN)C(=O)NC1CCNC(=O)C(C(C)O)NC(=O)C(CCN)NC(=O)C(CCN)NC(=O)C(CC(C)C)NC(=O)C(Cc2ccccc2)NC(=O)C(CCN)NC1=O)C(C)O (centres undefined)	-29%	x	x	3%	x	x
c1ccc(Nc2nnc(SCc3cccc4ccccc34)s2)cc1	8.3µM*	3	-1	x	-1%	u
C/C(=N\Nc1ccc(C(=O)O)cc1)c1ccc(S(=O)(=O)NCc2ccco2)cc1	25%	77*	45*	87%	39%	22%
O=c1c2c(nc3c(-c4cccc5ccccc45)c[nH]n13)CCC2	6%	16	-2	16%	42%	-6%
O=C(NCCC(=O)N1CCCCCCC1)c1ccc(Br)cc1	10µM*	x	x	13µM*	65%	8%
O=[N+]([O-])c1ccccc1OCCCn1cnc2ccccc21	2.3µM*	54*	34*	32%	4%	-11%
CC(=O)Nc1ccc(Nc2ccc(S(=O)(=O)C(F)(F)F)cc2[N+](=O)[O-])cc1	u	0	12	15µM*	-7%[11.6 µM]	-25%
SMILES	Pf growth 96h	Shiga inhibitor	Cycloheximide cs	Pf growth 48h	AMA1 RON2 block	HCV inh
Cc1nn(-c2ccccc2)c(Cl)c1/C=N/Nc1nnc(C)c(=O)[nH]1	u	8	-3	55%	-3%	u
Fc1cccc(Cc2c(-c3ccccc3)nc3ccc(Cl)cn23)c1	x	x	x	x	0%	x
Cc1ccc(OCC(=O)N2CCCC(CO)(CCOc3ccccc3)C2)cc1 (centres undefined)	21%	-6	1	-8%	5%	u
Cc1cccc(C(=O)NCCc2ccccc2)c1	u	88*	61*	x	-1%	12%
CC1(C(=O)NS(=O)(=O)c2ccc(F)cc2F)CCN1C(=O)c1cccc(F)c1 (centres undefined)	x	x	x	x	-2%	x
CSc1nnc([C@H](Cc2c[nH]c3ccccc23)NC(=O)OC(C)(C)C)o1	12%	65*	26*	-6%	-12%	-13%
O=C(CN(Cc1ccco1)C(=O)c1ccccc1F)Nc1ccccc1C(F)(F)F	u	x	x	-7%	14%	4%
O=C(Nc1ccccc1F)c1ccc(-c2cccc([N+](=O)[O-])c2)o1	u	63*	22*	56%	-4%	-24%
Cc1nc(SCC(=O)Nc2nc3ccccc3s2)c(C#N)c(C)c1C	u	34	29*	-71%	-5%	u
COc1ccccc1CNC(=O)CCNS(=O)(=O)c1ccc2c(c1)oc(=O)n2C	u	-6	-6	u	-3%	5%
COc1ccc(S(=O)(=O)N2CCC(C(=O)NCC(=O)Nc3c(C)cccc3C)CC2)cc1OC	x	x	x	x	14%[11.6 µM]	u
CCOc1ccc(C(=O)Nc2ccc(S(=O)(=O)Nc3nccc(C)n3)cc2)cc1OCC	8.3µM*	-10	-4	-27%	3%	10%
N#Cc1ccc(Oc2c(Cl)cncc2Cl)cc1	7%	-8	-5	5%[0.00184 µM]	13%	7%
O=C(NN=C1CCCC1)c1cc(Br)ccc1O	u	43	23*	28%	55%	5%
Cc1ccc(O)c(C2=Nc3ccccc3N=C(c3ccc([N+](=O)[O-])cc3)C2)c1	u	15	25*	-21%	-8%	0%
CCC(C)Sc1ccc([C@H]2N[C@@](Cc3ccccc3)(C(=O)OC)[C@H]3C(=O)N(C)C(=O)[C@@H]23)cc1 (some centres undefined)	u	x	x	1µM*	-11%	u
O=C(Cn1ccccc1=O)Nc1ccc(Cl)c(S(=O)(=O)N2CCCCC2)c1	u	x	x	u	7%	u
Cc1cc2oc(=O)cc(Cn3ncc(Cl)c(Cl)c3=O)c2cc1Cl	u	8	-2	u	-8%	11µM*
CC(C)(C)C(=O)Nc1nnc([C@H]2C[C@H](O)[C@@H](CO)O2)s1	x	x	x	x	-6%	x
COc1cc(/C=N/NC(=O)c2ccc3c(c2)OCCO3)cc(Cl)c1O	u	17	23*	27%	26%	19%
Nc1nc(-c2ccccn2)nc(N)c1Cc1c(F)cccc1Cl	u	43	34*	12µM*	u	5µM*
COC(=O)C1=C(Nc2ccc(C)cc2)C=C(C)C(C(=O)OC)C1c1cccc(OC)c1 (centres undefined)	1.7µM*	38	10	2.6µM*	14%	u

From PubChem BioAssay
